About 79,000 compounds went through this panel and 15% of them were active in at least one assay; those are over-represented in the sample as a whole. Calls of active or inactive are those of the source. Rule as the data show it: active = growth inhibition above about 70%; inactive = the rest.
Columns and labels:
[1] = NCI Yeast Anticancer Drug Screen. Data for the rad52 strain (AID 147);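 also: 0% = growth of vehicle-treated control cultures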; conditions: S. cerevisiae rad52 mutant growth inhibition, active compounds read high
Outline: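 The repair-mutant yeast strain was incubated with compounds, then growth was read and inhibition derived relative to vehicle.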

[2] = NCI Yeast Anticancer Drug Screen. Data for the wt1 strain (AID 149);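 also: 0% = growth of vehicle-treated wt1 cultures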; conditions: S. cerevisiae wt1 strain (SPY 50644) growth inhibition, active compounds read high
Outline: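 Compounds are added to wt1 yeast cultures. Growth is then measured. Inhibition is expressed relative to vehicle-treated controls.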

[3] = NCI Yeast Anticancer Drug Screen. Data for the rad50EPP+ strain (AID 151);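 also: 0% = growth of vehicle-treated control cultures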; conditions: S. cerevisiae rad50 mutant strain, active compounds read high
Outline: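 Vehicle-normalised growth inhibition; rad50EPP+ yeast strain, altered in DNA damage repair, compound-treated.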

[4] = NCI Yeast Anticancer Drug Screen. Data for the mgt1 strain (AID 153); conditions: S. cerevisiae mgt1 mutant growth inhibition, active compounds read high
Outline: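 Vehicle-normalized growth inhibition is determined in mgt1 yeast, a strain selected for a defined alteration in DNA repair or cell cycle control.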

[5] = NCI Yeast Anticancer Drug Screen. Data for the rad50 strain (AID 155);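 also: 0% = growth of vehicle-only cultures of the same strain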; conditions: S. cerevisiae rad50 strain growth inhibition, active compounds read high
Outline: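 Inhibition values express reduced yeast growth in compound-treated cultures relative to vehicle-treated controls.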

[6] = NCI Yeast Anticancer Drug Screen. Data for the mec2-1 strain (AID 157); conditions: S. cerevisiae mec2-1 strain, active compounds read high
Outline: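 Mutant yeast (mec2-1) grown with compound; growth inhibition relative to vehicle control reported.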

[7] = NCI Yeast Anticancer Drug Screen. Data for the rad14 strain (AID 159);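 also: 0% = growth of vehicle-treated control cultures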; conditions: S. cerevisiae rad14 strain growth inhibition, active compounds read high
Outline: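 A mutant yeast strain defective in DNA damage repair is treated with compound; inhibition of its growth is scored against untreated, vehicle-exposed cultures.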

[8] = NCI Yeast Anticancer Drug Screen. Data for the sgs1 mgt1 strain (AID 161);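 also: 0% = growth of cultures given vehicle only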; conditions: S. cerevisiae sgs1 mgt1 strain, active compounds read high
Outline: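 Compounds are added to genetically altered yeast, and growth is compared with cultures given vehicle alone to give percent inhibition.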

[9] = NCI Yeast Anticancer Drug Screen. Data for the CLN2oe strain (AID 163);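 also: 0% = growth of vehicle-only control cultures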; conditions: S. cerevisiae CLN2oe strain, active compounds read high
Outline: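 Compounds are applied to yeast harbouring a defined cell-cycle control change; reduced growth compared with vehicle-treated controls gives the value.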

[10] = NCI Yeast Anticancer Drug Screen. Data for the cln2 rad14 strain (AID 165);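 also: 0% = growth equal to vehicle treated cultures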; conditions: S. cerevisiae cln2 rad14 strain, active compounds read high
Outline: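 Readout is yeast growth inhibition versus vehicle-treated controls, using a strain with cln2 and rad14 alterations exposed to compound.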

[11] = NCI Yeast Anticancer Drug Screen. Data for the bub3 strain (AID 167); conditions: S. cerevisiae bub3 mutant strain, active compounds read high
Outline: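 Steps: expose the mutant yeast strain to compound; grow alongside vehicle-treated cultures; measure growth; express inhibition against the vehicle cultures.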

[12] = NCI Yeast Anticancer Drug Screen. Data for the wt2 strain (AID 169);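 also: 0% = growth of vehicle-treated yeast cultures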; conditions: S. cerevisiae wt2 strain growth inhibition, active compounds read high
Outline: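 Against vehicle-treated controls, the growth of yeast exposed to each compound was compared, and the inhibition was recorded.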

[13] = NCI Yeast Anticancer Drug Screen. Data for the mlh1 strain (AID 171);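 also: 0% = growth of vehicle-treated control cultures of the same strain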; conditions: S. cerevisiae mlh1 strain growth inhibition, active compounds read high
Outline: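 Measured: yeast growth. Reference: vehicle-treated controls. Organism: strain with a defined alteration affecting DNA damage repair or cell cycle control, treated with compound.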

[14] = NCI Yeast Anticancer Drug Screen. Data for the sgs1 strain (AID 173);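 also: 0% = growth of vehicle-only control cultures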; conditions: S. cerevisiae sgs1 mutant, active compounds read high
Outline: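 Each compound was added to cultures of the altered yeast strain. Growth was recorded, and inhibition was derived by comparison with vehicle controls.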

[15] = NCI Yeast Anticancer Drug Screen. Data for the mlh1 rad18 strain (AID 175); conditions: S. cerevisiae mlh1 rad18 strain growth inhibition, active compounds read high
Outline: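 Genetically defined yeast (DNA repair-deficient) exposed to compounds; growth inhibition determined relative to vehicle.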

[16] = NCI Yeast Anticancer Drug Screen. Data for the rad18 strain (AID 177); conditions: S. cerevisiae rad18 mutant growth inhibition, active compounds read high
Outline: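 Vehicle-treated cultures served as the baseline for scoring compound-induced growth inhibition in DNA-repair-mutant yeast.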

[17] = at 5.0 µM (retest, dose inferred, filed as 0.5)
[18] = at 50.0 µM (retest, dose inferred, filed as 5.0)

Measured: growth inhibition

CCCNCC(=O)O[C@]1(CC)C(=O)OCc2c1cc1n(c2=O)Cc2cc3ccccc3nc2-1
active: [1]; at 1.2 µM 80% | [1]; at 3.7 µM 90% | [1]; at 11.0 µM 94% | [1]; at 33.0 µM 95% | [1]; at 100.0 µM 96% | [2]; at 100.0 µM 85% | [3]; at 3.7 µM 72% | [3]; at 11.0 µM 81% | [3]; at 33.0 µM 89% | [3]; at 100.0 µM 93% | [4]; at 100.0 µM 86% | [5]; at 1.2 µM 83% | [5]; at 3.7 µM 88% | [5]; [17] 78% | [5]; at 11.0 µM 92% | [5]; at 33.0 µM 92% | [5]; [18] 90% | [5]; at 50.0 µM 82.5% | [5]; at 100.0 µM 92% | [6]; at 11.0 µM 75% | [6]; at 33.0 µM 90% | [6]; [18] 86% | [6]; at 50.0 µM 88.1% | [6]; at 100.0 µM 93% | [7]; at 100.0 µM 87% | [8]; [18] 82% | [8]; at 50.0 µM 79% | [9]; at 33.0 µM 71% | [9]; at 100.0 µM 86% | [11]; at 50.0 µM 76.3% | [11]; at 100.0 µM 88% | [12]; at 100.0 µM 82% | [13]; at 100.0 µM 83% | [14]; at 33.0 µM 82% | [14]; at 100.0 µM 90% | [15]; [18] 72% | [15]; at 50.0 µM 83.1% | [16]; at 33.0 µM 75% | [16]; at 100.0 µM 84%
inactive: [2]; at 1.2 µM 13% | [2]; at 3.7 µM 12% | [2]; at 11.0 µM 28% | [2]; at 33.0 µM 62% | [3]; at 1.2 µM 29% | [4]; at 1.2 µM 21% | [4]; at 3.7 µM 25% | [4]; at 11.0 µM 34% | [4]; at 33.0 µM 63% | [6]; at 1.2 µM 19% | [6]; at 3.7 µM 33% | [6]; [17] -5% | [7]; at 1.2 µM 3% | [7]; at 3.7 µM 0% | [7]; at 11.0 µM 16% | [7]; at 33.0 µM 66% | [8]; [17] 28% | [9]; at 1.2 µM 31% | [9]; at 3.7 µM 34% | [9]; at 11.0 µM 41% | [10]; [17] 0% | [10]; [18] 51% | [10]; at 50.0 µM 64.5% | [11]; at 1.2 µM 17% | [11]; at 3.7 µM 12% | [11]; [17] -9% | [11]; at 11.0 µM 28% | [11]; at 33.0 µM 69% | [11]; [18] 68% | [12]; at 1.2 µM -22% | [12]; at 3.7 µM -32% | [12]; at 11.0 µM -19% | [12]; at 33.0 µM 37% | [13]; at 1.2 µM 24% | [13]; at 3.7 µM 7% | [13]; at 11.0 µM 16% | [13]; at 33.0 µM 61% | [14]; at 1.2 µM 26% | [14]; at 3.7 µM 30% | [14]; at 11.0 µM 51% | [15]; [17] 2% | [16]; at 1.2 µM 25% | [16]; at 3.7 µM 34% | [16]; at 11.0 µM 46%
